Source: PubChem BioAssay (several laboratories)
Hsp90 block – displaces geldanamycin probe from tumor Hsp90 | NCI-N417 lysate Hsp90, Cy3B-geldanamycin FP displacement | AID 429 | 0.35% of 64,000 active | inhibition, % at 30 µM | P07900;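 active = inhibition above 50%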;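 also: 0% = tracer plus lysate wells and 100% = tracer alone without lysate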
Cdc25B block – human M-phase inducer phosphatase 2 inhibition | P30305 | recombinant Cdc25B, OMFP fluorescence Ex485/Em525 | inhibition, %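 (compounds tested at 10 µM final in the well)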 | 0.1% of 65,000 active; in the data active = inhibition above about 50%
MKP-1 inh – inhibitors of human MKP-1 phosphatase | 0.15% of 65,000 active | P28562 | AID 374 | recombinant MKP-1, OMFP hydrolysis fluorescence | inhibition, %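 (compounds tested at a single concentration somewhere between 10 and 100 µM)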;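 active = inhibition above about 50%, limit read from the data; inconclusive = inhibition over screen mean plus 3 SD, below that limit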;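 also: 0% = DMSO max control wells and 100% = wells with enzyme stopped by NaOH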
MMP13 inh – MMP13 (human) collagenase inhibition | P45452 | MMP-13 fTHP FRET cleavage, Mca fluorescence | inhibition, % at 4 µM | 0.07% of 65,000 active | AID 570;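 active = inhibition above the mean of compound-free control plate wells plus 3 SD, cut at about 14% in these data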;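 also: 0% = DMSO wells and 100% = wells with reference MMP-13 inhibitor after basal subtraction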
M1 ag – M1 muscarinic receptor agonism | 3% of 64,000 active | AID 626 | B-score at 10 µM | CHO-M1 cells, Fluo-4 calcium fluorescence, agonist mode; stronger effect = higher value;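 active = fluorescence rise, raw or as B-score row- and column-corrected plate score, outside the 99.7% band of its plate's samples, either direction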
M1 antagonist – M1 muscarinic receptor (rat) antagonism. P08482. CHO-M1 cells, Fluo-4 calcium, ACh EC80 antagonist mode; stronger effect = lower value. B-score at 10 µM. 3.4% of 64,000 active. AID 628;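 active = calcium fluorescence response, raw or row-and-column corrected B-score, differing from the plate sample mean either way at a set confidence level, mostly lower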
M1 agonist conf – rat M1 muscarinic agonism, confirmation. shares compounds with M1 ag. CHO-M1 cells, Fluo-4 calcium fluorescence, agonist mode; actives lie on both sides. fluorescence change (max-min) at 10 µM. 19% of 1,700 active;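 active = fluorescence change differs from the solvent-only DMSO control mean at a set confidence level in both duplicate runs; inconclusive = differs from solvent-only control mean in just one of two runs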;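 also: an EC20 dose of acetylcholine follows compound addition during the same imaging run; raw fluorescence intensity difference in instrument units with no normalization to controls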
M4 agonist ctr – counter-screen for M1 agonists: activity at rat M4 receptor | CHO M4/Gqi5 cells, Fluo-4 calcium fluorescence, agonist mode; actives lie on both sides | 9% of 1,700 active | fluorescence change (max-min) at 10 µM | shares compounds with M1 ag;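 active = fluorescence change differing from the plate's solvent-only control wells at 99.7% confidence in both duplicates, whether higher or lower; inconclusive = differs from solvent controls in only one of two duplicates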
Target sequence (P08485 whole entry, looked up): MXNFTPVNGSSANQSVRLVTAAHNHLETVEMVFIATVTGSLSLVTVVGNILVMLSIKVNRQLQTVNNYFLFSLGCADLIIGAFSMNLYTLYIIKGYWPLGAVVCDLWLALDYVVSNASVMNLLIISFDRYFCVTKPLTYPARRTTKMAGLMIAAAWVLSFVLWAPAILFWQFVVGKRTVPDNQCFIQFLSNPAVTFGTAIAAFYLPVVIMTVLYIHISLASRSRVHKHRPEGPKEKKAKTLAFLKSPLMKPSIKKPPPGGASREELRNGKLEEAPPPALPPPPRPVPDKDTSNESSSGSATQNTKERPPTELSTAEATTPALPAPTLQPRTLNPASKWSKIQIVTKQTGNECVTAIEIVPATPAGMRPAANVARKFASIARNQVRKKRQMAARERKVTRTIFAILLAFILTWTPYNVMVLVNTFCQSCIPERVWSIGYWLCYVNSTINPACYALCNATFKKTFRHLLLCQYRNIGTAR
* = called active by the depositor; ? = inconclusive; . = no result given. Most compounds without a hit are left out; they make up all but 6.1% or so of the library.

SMILES	Hsp90 block	Cdc25B block	MKP-1 inh	MMP13 inh	M1 ag	M1 antagonist	M1 agonist conf	M4 agonist ctr
O=C(CSCc1nc2ccccc2[nH]1)N1CCN(c2ccc(F)cc2)CC1	-4.0	1.9	22.6	-4.8	1.13	0.741	.	.
Cc1ccc(NC2c3ncccc3C(=O)N2C2CCCCC2)cc1C (configuration not stated)	-5.1	-7.2	10.2	-0.2	-0.0089	-0.0526	.	.
Cc1noc(C)c1CN1C(=O)NC(Cc2ccccc2)(Cc2ccccc2)C1=O	2.1	-0.9	16.0	-4.8	.	.	.	.
COc1cc(NCCCC(C)=O)c2ncccc2c1	3.7	.	.	.	.	.	.	.
COc1ccc(Cl)c(NC(=O)NCCN2CCN(c3ccccc3)CC2)c1	-3.4	-8.0	-4.4	0.5	2.32*	-0.433	-28.2*	-59.1
Cc1sc2ncnc(N3CCN(c4ncccn4)CC3)c2c1C	-6.1	-6.0	-1.2	2.9	1.97*	-0.178	-12.5	-44.8
CCCCOc1[nH]c2nc(-c3ccco3)n(Cc3ccco3)c(=N)c2c1C#N	-1.6	3.2	-18.3	3.6	14.8*	-0.0323	18.3	6.15
CCNc1c2c3c(cccc3n(C)c1=O)C(=O)c1ccccc1-2	19.6	-3.8	14.0	5.7	357*	-17.3*	3230*	2794*
N#CC1=C(N)OC2=C(C(=O)CCC2)C1c1ccsc1 (configuration not stated)	0.9	-8.9	1.6	1.4	-0.843	-0.0505	.	.
CCOC(=O)C(NS(=O)(=O)c1ccc(Br)cc1)C(C)C (configuration not stated)	-1.8	-23.2	6.5	0.3	0.00482	-0.569	.	.
COc1cc(C(=O)NCc2ccc3c(c2)OCO3)ccc1OCc1c(C)noc1C	.	-24.8	5.2	-3.5	0.495	-1.1	.	.
Cc1ccc(-c2cc(C(F)F)nc(N3CCC(C)CC3)n2)cc1	1.0	-22.2	-4.7	-4.4	4.23*	0.705	3.35	-8.72
O=C(Nc1ccc(N2CCOCC2)cc1)Nc1ccc2nc(-c3ccco3)c(-c3ccco3)nc2c1	-6.0	8.9	36.6	-5.5	2.81*	-1.26	-1.57	-19.4
Cc1nn2c(c1-c1ccccc1)NC1=C(C(=O)CCC1)C2c1cccnc1 (configuration not stated)	-2.8	-5.0	-11.7	-18.7	-0.878	0.255	.	.
O=C(C1CCCN(S(=O)(=O)c2cccc3cccnc23)C1)N1CCN(c2ccccc2F)CC1 (configuration not stated)	-5.0	-26.8	-1.3	2.2	3.91	-1.35	.	.
Cc1ccc(C(CC(=O)N2CCCC2)c2ccccc2)c(O)c1C (configuration not stated)	-4.1	-7.1	-7.1	-2.4	0.734	0.619	.	.
COc1ccc(OCC(=O)N2CCN(c3nnc(-c4ccccc4)c4ccccc34)CC2)cc1	-1.8	4.0	10.5	0.1	7.32*	-7*	?	-70.6
CC(C)(C)NC(=O)COC(=O)Cc1ccc(Cl)cc1	3.1	-2.3	17.6	-1.0	0.0252	-0.039	.	.
C=CCn1c(/N=C/c2ccc(N(C)C)cc2)nc2ccccc21	0.8	-12.7	7.6	4.2	14.7*	-1.16	118*	114
CC(=O)c1c(C)[nH]c(C(=O)CSc2nnc(-c3ccco3)n2Cc2ccccc2)c1C	-4.3	-5.4	20.9	-0.9	2.62*	-0.941	-6.58	-33.8
Clc1ccc(Cn2ncc3c(N4CCOCC4)ncnc32)cc1	-2.2	-2.7	6.2	0.2	4.57*	-0.00635	?	9.34
Cc1ccc(OC(C)c2nnc(N)s2)cc1Cl (configuration not stated)	2.8	-18.7	12.8	2.5	2.46*	-0.0924	-19.5*	-58.4
CCOC(=O)/C(N=O)=C(\O)C1CCN(C(=O)OCC)CC1	-0.6	13.1	-3.3	1.9	0.205	0.00201	.	.
COc1cc2[nH]c3c(N4CCN(c5ccccn5)CC4)ncnc3c2cc1OC	-6.6	4.6	23.7	-78.2	8.54*	-1.32	-15.7	-50.7
COc1cccc2c1OC1(C)CC2NC(=O)N1c1cccc(C(=O)Nc2ccc3c(c2)OCCO3)c1 (configuration not stated)	6.2	5.5	14.4	1.2	7.83*	0.454	-16.2	?
SMILES	Hsp90 block	Cdc25B block	MKP-1 inh	MMP13 inh	M1 ag	M1 antagonist	M1 agonist conf	M4 agonist ctr
COCCNc1ncnc2c1cnn2Cc1ccc(Cl)cc1	-3.5	7.8	1.9	-0.1	3.13*	-0.964	?	-44.9
O=C(CCn1c(=O)c2ccccc2n(Cc2cc(=O)n3ccccc3n2)c1=O)NCc1ccco1	-4.4	1.0	11.4	-9.4	-0.444	-0.371	.	.
O=C(OCc1nc2ccccc2s1)C1CCN(C2=NS(=O)(=O)c3ccccc32)CC1	-8.8	-5.5	-10.2	-3.0	4.57*	-0.113	?	-75.2
CCOC(=O)C1CCCN(C(=O)c2ccc3c(c2)OCO3)C1 (configuration not stated)	1.5	4.7	-7.0	-5.2	0.296	0.667	.	.
O=C(CSc1ccc2nnc(-c3ccccc3)n2n1)N1CCN(c2ccccc2)CC1	0.3	-5.0	-0.7	1.3	0.038	-0.717	.	.
O/N=C1\CCCc2oc3c(c21)CCCC3	.	0.2	9.3	-0.2	-0.52	-1.07	.	.
Cc1onc(-c2ccccc2Cl)c1C(=O)Nc1ccc(-c2cn3cccnc3n2)cc1	-1.8	-9.6	37.6	-315.8	4.42*	0.416	-7.27	-9.8
Cn1c(=O)c2c(nc(Br)n2Cc2ccc3ccccc3c2)n(C)c1=O	2.1	8.3	-15.0	1.2	-1.36	0.0229	.	.
COc1ccc(/C(O)=C2/C(=O)C(=O)N(CCCN(C)C)C2c2cccnc2)cc1 (configuration not stated)	-1.3	-2.7	-2.5	2.6	0.225	0.0429	.	.
CC(C)CC(=O)N1CCN(S(=O)(=O)c2ccc(F)cc2)CC1	-2.7	-1.3	-20.3	-5.6	0.39	-0.411	.	.
Cn1nc(CC(=O)Nc2ccc3c(c2)CCC3)c2ccccc2c1=O	-3.7	-18.6	-4.5	6.4	11.1*	-1.99	32.6	19.5
Cn1c(=O)c2c(nc(CN3CCN(CCO)CC3)n2Cc2cccc3ccccc23)n(C)c1=O	-2.9	5.6	18.6	0.8	-0.895	-0.375	.	.
Cc1cc2ccccc2n1CCNC(=O)c1ccccc1	3.2	1.8	-5.9	-0.4	-1.89	-0.994	.	.
CN(CCOc1ccc(C[C@H](Nc2ccccc2C(=O)c2ccccc2)C(=O)O)cc1)c1ccccn1	-4.3	.	.	.	.	.	.	.
O=C(Cn1cnc2scc(-c3ccccc3)c2c1=O)N1CCOCC1	-4.1	-1.7	-5.5	-4.9	-0.336	0.233	.	.
Cc1cccc(-c2nc(CSCC(=O)N3CCN(Cc4ccc5c(c4)OCO5)CC3)c(C)o2)c1	3.6	-19.4	4.3	-32.9	5.71*	-4*	-0.643	?
Cc1cc2ccccc2n1CCNC(=O)c1ccc(S(=O)(=O)N2CCOCC2)cc1	1.0	0.1	7.1	-2.2	8.91*	0.178	-18.2	-25.9
